Laboratory results from PubChem BioAssay (NCI).
The panel holds about 83,000 compounds, 20% with a hit somewhere; the sample as a whole holds those more often.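 The test compound was applied at a single concentration to cells in 96-well plates for 48 hours, and percent growth was recorded.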 A number with no mark means an inactive call. The source made the active and inactive calls. The calls were made as follows: active = growth percent below 10; inactive = the rest.

Each molecule was assayed on SK-MEL-28 melanoma (assay: NCI-60 one-dose screen, 48 h (100 = growth as untreated, 0 = no growth, -100 = all killed)). Conditions: 10 µM unless noted.

Q: How did the growth turn out when CN1CCN(Cc2ccc(NC(=O)c3cncc(C#Cc4cnc5ccc(N6CCN(C)CC6)nn45)c3)cc2C(F)(F)F)CC1 was run?
A: 82%

Q: Which growth does the source give for O=C(O)c1cn(C2CC2)c2cc(N3CCN(C(=O)CN4C(=O)CSC4=O)CC3)c(F)cc2c1=O here?
A: 101%

Q: Which growth does the source give for NC/C(=C/F)COc1ccc2nc(NCc3cccnc3)oc2c1 here?
A: 110%

Q: With C=C(C)[C@@H]1CC[C@]2(C(=O)NCCCCCN(CCC#N)CCC#N)CC[C@]3(C)[C@H](CC[C@@H]4[C@@]5(C)CCC(=O)C(C)(C)[C@@H]5CC[C@]43C)[C@@H]12 as the molecule, how does the growth read?
A: 108%

Q: CCCCNNC(=O)c1ccc(-c2cccc(F)c2F)cc1 was tested. Which growth did it give?
A: 25.7%

Q: With C#Cc1ccc(C(=O)NCc2ccc(/C=C/C(=O)c3nccn3C)cc2)cc1 as the molecule, how does the growth read?
A: 48.8%

Q: Which growth does the source give for COc1ccc(/C(N)=N/C(N)=N/c2nc3ccccc3s2)cc1 here?
A: 79.6%

Q: With O=C(CN1CCN(c2cc(=O)[nH]c3ccc(F)cc23)CC1)Nc1ccc(Cl)cc1 as the molecule, how does the growth read?
A: 82.3%

Q: Cc1ccc(-n2cc(/C=C/C(=O)c3ccc(O)cc3)c(-c3ccc(S(C)(=O)=O)cc3)n2)cc1 was tested. Which growth did it give?
A: 82.3%

Q: With O=S(=O)(NCCCNc1nccc(-c2[nH]c(-c3ccccc3)nc2-c2ccc(Cl)c(O)c2)n1)c1cccc(F)c1 as the molecule, how does the growth read?
A: 25.3%

Q: How did the growth turn out when Cc1cc(-c2ccc(Cl)cc2)n(Cc2nnc(SCC(=O)Nc3ccc(S(N)(=O)=O)cc3)n2C2CCCCC2)n1 was run?
A: 106%

Q: Oc1cccc2ccc(-c3nnc(SCc4ccc(O)c5ncccc45)n3-c3ccccc3)nc12 was tested. Which growth did it give?
A: 22%

Q: For Cc1ccc(-c2nn(-c3ccccc3)cc2/C=C/C(=O)c2ccc(NC(=O)CCCCCCC(=O)NO)cc2)cc1, which growth is on record?
A: 89%

Q: For CC(C)(C)c1ccc(C(=O)Nc2sc3c(c2C(N)=O)CCC(O)C3)cc1 (stereo not drawn), which growth is on record?
A: 49.3%

Q: O=C(Nc1ccc2c(ccn2Cc2ccccn2)c1)c1ccnnc1 was tested. Which growth did it give?
A: 108%

Q: Which growth does the source give for CC(C)(C)c1ccc(C(=O)Nc2sc3c(c2C(N)=O)CC/C(=N\O)C3)cc1 here?
A: 31.4%

Q: With NC(N)=Nc1ccc(Oc2cccc(Nc3ccc(Cl)cc3)c2)cn1 as the molecule, how does the growth read?
A: 49.4%

Q: With CCc1cccc(NC(=O)CNc2cc(S(=O)(=O)N(C)C)cc(C)c2C)c1 as the molecule, how does the growth read?
A: 99.5%

Q: Which growth does the source give for COc1ccc(N2C(=O)c3cc(Cl)ccc3NC2SCc2ccccc2)cc1 (stereo not drawn) here?
A: 99.2%

Q: How did the growth turn out when O=C(CN1CCN(c2cc(=O)n(-c3ccccc3)c3ccccc23)CC1)Nc1nc(-c2ccc(Cl)cc2)cs1 was run?
A: 69.2%

Q: COc1ccc(C2c3sc4c(C)cccc4c3Oc3nc(CC(=O)Nc4ccccc4)[nH]c(=O)c32)cc1 (stereo not drawn) was tested. Which growth did it give?
A: 76%

Q: O=C(/C=C/c1ccc(F)cc1)c1ccc(O)cc1 was tested. Which growth did it give?
A: 109%

Q: Cn1ccnc1C(=O)/C=C/c1ccc(NC(=O)c2c(F)c(F)c(F)c(F)c2F)cc1 was tested. Which growth did it give?
A: 105%

Q: For Nc1cc(-c2c[nH]c3ccc(Br)cc23)nc2cc(-c3c[nH]c4ccc(Br)cc34)nn12, which growth is on record?
A: 49.9%

Q: For C#CCC#CCN1CCC[C@H]1C(=O)NCC(=O)OC, which growth is on record?
A: 101%

Q: For COc1cc(/C=C/C(=O)c2ccc(NC(=O)CSc3nnc(-c4ccc(-c5nc6ccc(Cl)cc6[nH]5)cc4)o3)cc2)cc(OC)c1OC, which growth is on record?
A: 88.3%

Q: Oc1cccc2ccc(-c3nnc(SCc4ccc(O)c5ncccc45)o3)nc12 was tested. Which growth did it give?
A: 35.2%

Q: Which growth does the source give for NS(=O)(=O)c1ccc(Nc2nc(SCc3ccccc3)nc3ccccc23)cc1 here?
A: 91.6%

Q: O=C1[C@@H]2Cc3c([nH]c4ccccc34)[C@H](c3c(Cl)cccc3Cl)N2C(=O)CN1C1CCN(CC2CCCCC2)CC1 was tested. Which growth did it give?
A: 93.9%

Q: How did the growth turn out when NS(=O)(=O)c1ccc(Nc2nc(N/N=C/c3c[nH]c4ccccc34)nc(Nc3ccccc3)n2)cc1 was run?
A: 45.9%

Q: For N#Cc1c(-c2cccs2)cc(-c2cnccn2)nc1SCC(=O)Nc1ccc(Br)cc1, which growth is on record?
A: 89.7%

Q: With COc1ccc(Cn2cc3c(c2-c2cc(OC)c(OC)c(OC)c2)CCc2c(CN4CCOCC4)noc2-3)cc1 as the molecule, how does the growth read?
A: 60.7%

Q: C=CCn1c(SCC(=O)Nc2ccc(C(=O)/C=C/c3ccc(C)cc3)cc2)nnc1-c1c[nH]c2ccccc12 was tested. Which growth did it give?
A: 96%

Q: COc1ccccc1C(=O)Nc1cccc2c1C(=O)C(=O)C=C2 was tested. Which growth did it give?
A: 108%

Q: Which growth does the source give for COc1cc(-c2nn(C(C)(C)C)cc2-c2ccnc(NCCCNS(=O)(=O)c3ccc(Cl)cc3)n2)ccc1Cl here?
A: 84.2%

Q: For CCc1cccc2c3c(sc12)C(c1ccc(Cl)cc1)C(C#N)=C(/N=C/c1ccc(Cl)cc1)O3 (stereo not drawn), which growth is on record?
A: 56.7%

Q: Which growth does the source give for C=C(C=O)[C@@H]1CC[C@]2(COC(C)=O)CC[C@]3(C)C(CC[C@@H]4[C@@]5(C)CC[C@H](OC(C)=O)C(C)(C)[C@@H]5CC[C@]43C)[C@@H]12 (stereo partly drawn) here?
A: -42.8% (active)

Q: With COc1ccccc1N1CCN(C2=CC(=O)C(C)=C(C)C2=O)CC1 as the molecule, how does the growth read?
A: 119%
